Screens from PubChem.
MLL AF4-AF9 inh: inhibitors of AF4 peptide binding to AF9, primary screen, biochemical, AlphaScreen, biotin-AF4 peptide, FLAG-AF9, single point. Protein AF-9 (Homo sapiens), P42568. inhibition, % at 10 µM. 0.47% of 350,000 active. AID 651704, 2012;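 active means every replicate reaching a set inhibition limit, whatever the replicate mean, cut at about 25% in these data; inconclusive means mean inhibition reaches that limit but some replicates miss it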;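 further: 0% = plate neutral control median and 100% = total signal loss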
rRNA inh HTS: reduced GFP signal of wild-type E. coli, primary screen, bacterial rRNA inhibitor project, GFP/RFP fluorescence, OD600, single point | E. coli WT GFP vs humanized-ribosome RFP mutants, 24 h; active compounds read low; DMSO median 0, no signal -100 | GFP signal change (wild-type ribosome), % (concentration not given with the values) | 1.6% of 350,000 active | AID 720706, 2013;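 active means significant combined selectivity score with lowered wild-type GFP, culture density cut under 30%, mutant RFP and density less affected; inactive means any of these conditions unmet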
NSD2 HMT inh: NSD2 histone methyltransferase inhibitors, primary screen, biochemical, AlphaScreen, single concentration, set 2; Histone-lysine N-methyltransferase NSD2 (Homo sapiens), O96028; NSD2 peptide methylation, 120 min; inhibition, % at 12.5 µM; 0.54% of 310,000 active; AID 743445, 2014; in the data active means inhibition above about 50%
CASP6 VEID inh: human caspase-6 inhibitors, primary screen, biochemical, VEID-R110 fluorescence, single point, set 2 | P55212 | purified caspase-6, Z-VEID-R110 cleavage fluorescence | inhibition, % at 12.5 µM | 0.53% of 350,000 active | AID 686996, 2013;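 active means mean inhibition across replicates at least about 35%, with every replicate also reaching that limit, limit read from the data; inconclusive means only one of the two criteria met; inactive means neither criterion met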;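 further: 0% = median of neutral control wells and 100% = no fluorescence left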
Target sequence (P55212 24-179 limits assumed): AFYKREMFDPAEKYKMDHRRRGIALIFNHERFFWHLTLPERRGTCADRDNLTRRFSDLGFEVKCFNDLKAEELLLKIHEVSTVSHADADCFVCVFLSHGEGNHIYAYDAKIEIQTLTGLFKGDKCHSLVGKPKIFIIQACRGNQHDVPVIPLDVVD
Target sequence (P55212 194-293 limits assumed): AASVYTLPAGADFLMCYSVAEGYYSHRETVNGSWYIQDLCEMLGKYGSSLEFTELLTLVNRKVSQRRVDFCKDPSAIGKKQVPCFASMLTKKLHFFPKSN
RAD52 anneal inh: RAD52 DNA annealing inhibitors, primary screen, biochemical, FRET, single point, set 2; recombinant RAD52 DNA annealing, FRET fluorescence; inhibition, % at 18.7 µM; 0.46% of 360,000 active;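 active means every replicate showing at least 50% inhibition; inconclusive means mean inhibition at least 50% but not in every replicate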
AID977621: growth inhibition of wild-type GFP E. coli, dose response, H69 mutant RFP, cherry-pick | AID 977621, 2014 | 1,900 tested, under 10 active | activity change, negative = inhibition at 50 µM | shares compounds with rRNA inh HTS | E. coli wild-type GFP strain growth, fluorescence, 24 h;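 active means Wild-type ribosome reporter drop at least double the humanized mutant ribosome reporter drop, growth loss under a set limit; inconclusive means no clear call, values can overlap the other calls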;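 further: wild-type GFP and H69 mutant RFP strains grown together 50/50 in each well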
AID977628: E. coli growth inhibition, wild-type GFP versus h24 humanized RFP strain, dose response, h24 mutant RFP vs wild-type GFP, cherry-pick. activity change, negative = inhibition at 50 µM. E. coli WT GFP strain growth, fluorescence, 24 h. shares compounds with rRNA inh HTS. 1,900 tested, under 10 active. AID 977628, 2014;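 active means compound lowering the normal-ribosome reporter at least twice as much as the humanized-ribosome reporter, growth loss under a set limit; inconclusive means no clear call, values can overlap the other calls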;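 further: wild-type GFP and h24 humanized RFP strains co-cultured 1 to 1 per well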
Numbers without * were called inactive. Only some compounds are listed: those with a hit (about 2.5% of all), similar ones and a draw of the others.

CC(C)c1ccc2oc(=O)cc(CN3CCN(c4ccccc4)CC3)c2c1 was read as NSD2 HMT inh 1.
Screening [O-][n+]1ccccc1/C=C/c1ccccc1 returned MLL AF4-AF9 inh 1, rRNA inh HTS -26*, NSD2 HMT inh -4, CASP6 VEID inh 3, RAD52 anneal inh -6, AID977621 -11 and AID977628 inconclusive.
Screening CSc1nc(SCCN(C)C)c2c3c(sc2n1)COC(C)(C)C3 returned MLL AF4-AF9 inh 4, rRNA inh HTS -23*, NSD2 HMT inh 14, CASP6 VEID inh -2, RAD52 anneal inh 15 and AID977628 2.5.
For Cc1cc(C)cc(NC(=O)c2cccc(NC(=O)c3ccco3)c2)c1 the results were rRNA inh HTS -24*, NSD2 HMT inh 3, CASP6 VEID inh 2, RAD52 anneal inh 2 and AID977621 -25.
For CN(C(=O)COC(=O)CSc1ccc(C(N)=O)cc1[N+](=O)[O-])C1CCCCC1 the results were MLL AF4-AF9 inh 2, rRNA inh HTS -16*, NSD2 HMT inh 16, CASP6 VEID inh 1, RAD52 anneal inh -3, AID977621 -9.9 and AID977628 4.1.
`COc1ccc2[nH]c3c(c2c1)CNCC3` gave MLL AF4-AF9 inh 22, NSD2 HMT inh 6, CASP6 VEID inh -26 and RAD52 anneal inh -32.
Screening CC1CCN(C(=O)COC(=O)c2ccccc2NC(=O)c2ccco2)CC1 returned MLL AF4-AF9 inh 1, rRNA inh HTS -32*, NSD2 HMT inh -2, CASP6 VEID inh 0, RAD52 anneal inh -12, AID977621 -16 and AID977628 -5.8.
`C[C@@H]1CCCCO[C@H](CN(C)C(=O)Nc2ccc(F)cc2)[C@H](C)CN([C@H](C)CO)C(=O)c2cc(NS(=O)(=O)c3cccs3)ccc2O1` gave MLL AF4-AF9 inh -8, rRNA inh HTS -2, CASP6 VEID inh 1 and RAD52 anneal inh 16.
C[C@H]1CN([C@@H](C)CO)S(=O)(=O)c2ccc(C#CC3CC3)cc2O[C@H]1CN(C)S(C)(=O)=O was read as MLL AF4-AF9 inh 0, rRNA inh HTS 3, CASP6 VEID inh 0 and RAD52 anneal inh 0.
Screening C[C@@H]1CCCCO[C@H](CN(C)Cc2ccncc2)[C@H](C)CN([C@H](C)CO)C(=O)c2cc(NS(=O)(=O)c3ccc(F)cc3)ccc2O1 returned MLL AF4-AF9 inh 1, rRNA inh HTS -2, CASP6 VEID inh 2 and RAD52 anneal inh 7.
Screening CCN(C(=O)CSc1cc(C)c2ccc(OC)cc2n1)C1CCS(=O)(=O)C1 (centres undefined) returned MLL AF4-AF9 inh -3, rRNA inh HTS -23*, NSD2 HMT inh -1, CASP6 VEID inh 7, RAD52 anneal inh -25, AID977621 -16 and AID977628 -14.
Screening Cc1ccc(S(=O)(=O)c2c(CO)c(-c3ccccc3)nn2C)cc1 returned MLL AF4-AF9 inh 0, rRNA inh HTS -11, NSD2 HMT inh -1, CASP6 VEID inh 6 and RAD52 anneal inh -11.
For FC(F)Oc1ccc(NC(=S)NCc2ccccc2)cc1 the results were MLL AF4-AF9 inh 3, rRNA inh HTS -33, NSD2 HMT inh 0, CASP6 VEID inh 1 and RAD52 anneal inh -4.
`O=C(Cc1cccc(NC(=O)C2CCCN(C(=O)CCc3ccccc3)C2)c1)Nc1cccc(C(=O)N2CCCC2)c1` (centres undefined) gave MLL AF4-AF9 inh -1, rRNA inh HTS -19*, RAD52 anneal inh -42 and AID977621 inconclusive.
CNC(=O)c1sc(-c2ccccn2)nc1C was read as MLL AF4-AF9 inh -1, rRNA inh HTS -23*, NSD2 HMT inh -5, CASP6 VEID inh -2, RAD52 anneal inh -16, AID977621 -21 and AID977628 -7.1.
For COC(=O)c1cc(C(=O)Cc2ccccc2)c[nH]1 the results were MLL AF4-AF9 inh -1, rRNA inh HTS -22*, NSD2 HMT inh -3, CASP6 VEID inh 2, RAD52 anneal inh 1 and AID977621 -21.
Screening Cc1ccc(C)c(-n2c3nc(=O)n(C)c(=O)c-3cc3ccccc32)c1 returned MLL AF4-AF9 inh -3, rRNA inh HTS -2, NSD2 HMT inh 0, CASP6 VEID inh 3 and RAD52 anneal inh -10.
For O=C(NCc1ccc2c(c1)OCO2)C1CCC(=O)N1C1CCCCC1 (centres undefined) the results were MLL AF4-AF9 inh 3, rRNA inh HTS -23*, CASP6 VEID inh -2, RAD52 anneal inh 0, AID977621 -1.6 and AID977628 inconclusive.
COc1ccc2c(c1)oc(=O)c1cc(OC)ccc12 was read as MLL AF4-AF9 inh -4, rRNA inh HTS -2, CASP6 VEID inh -3 and RAD52 anneal inh -4.
`O=C(CCNC(=O)c1ccccc1)Nc1ccc(Cl)c(S(=O)(=O)N2CCCCC2)c1` gave MLL AF4-AF9 inh 3, rRNA inh HTS -41*, NSD2 HMT inh 12, CASP6 VEID inh 0, RAD52 anneal inh -8 and AID977621 -16.
Cc1ccc(NC(=O)COCC(=O)Nc2ccc(C)cc2)cc1 was read as MLL AF4-AF9 inh -4, rRNA inh HTS 1, NSD2 HMT inh -2, CASP6 VEID inh -3 and RAD52 anneal inh 2.
`CCS(=O)(=O)Nc1ccc2c(c1)C(=O)N(C)[C@@H]1CC[C@@H](CC(=O)Nc3ccccc3)O[C@@H]1CO2` gave MLL AF4-AF9 inh 1, rRNA inh HTS 2, CASP6 VEID inh -1 and RAD52 anneal inh 3.
`COc1ccc(Cl)cc1NC(=O)CN(C)CC(=O)Nc1ccccc1-c1ccccc1` gave MLL AF4-AF9 inh 5, rRNA inh HTS -24*, NSD2 HMT inh 4, CASP6 VEID inh -2, RAD52 anneal inh -8 and AID977621 -9.7.
`O=C(Nc1cccnc1)c1ccc(COc2cc(Cl)ccc2Cl)o1` gave NSD2 HMT inh -1.
